# In the supplement of paper PMC6555819:
# Tests used:
# Assay in all cases: PBM binding z-score (relative to random genomic background probes); higher = stronger binding; sequences stand for … in GC…GCGATTGACAGCGTAGAATGAAGG
# [1] = system: PPARg:RXRa DBDmut IVT, anti-RXR (DBD mutation: RXRa K156A/R161A, NR concentration 270 nM, RXRa partner concentration 90 nM)
# How it was run: (§1)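 Ligand-free nuclear receptor dimers were applied to custom Agilent 4×180K protein-binding microarrays whose double-stranded probes carried direct-repeat seeds, single-nucleotide variants, half-site ablations and random human genomic background sequences in 34-nt variable regions. Incubation lasted 1 h. Binding z-scores were computed against the random background probes from regression-normalized fluorescence.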
# [2] = system: PPARg:RXRa IVT, anti-PPARg (NR concentration 270 nM, RXRa partner concentration 90 nM)
# How it was run: as §1
# [3] = system: PPARg DBDmut:RXRa IVT, anti-PPARg (DBD mutation: PPARg1 K132A/R137A, NR concentration 270 nM, RXRa partner concentration 90 nM)
# How it was run: as §1
# [4] = system: PPARg DBDmut IVT, anti-PPARg (DBD mutation: PPARg1 K132A/R137A, NR concentration 270 nM)
# How it was run: as §1
# [5] = system: PPARg homodimer (NR concentration 180 nM)
# How it was run: as §1
# [6] = system: PXR:RXRa (NR concentration 270 nM, RXRa partner concentration 90 nM)
# How it was run: as §1
# [7] = system: PXR homodimer (NR concentration 270 nM)
# How it was run: as §1
# [8] = system: RARa:RXR (NR concentration 270 nM, RXRa partner concentration 90 nM)
# How it was run: as §1
# [9] = system: RARa homodimer (NR concentration 270 nM)
# How it was run: as §1
# [10] = system: RARb:RXRa (NR concentration 270 nM, RXRa partner concentration 90 nM)
# How it was run: as §1
# [11] = system: RARb homodimer (NR concentration 270 nM)
# How it was run: as §1
# [12] = system: RARg:RXRa (NR concentration 270 nM, RXRa partner concentration 90 nM)
# How it was run: as §1
# [13] = system: RARg homodimer (NR concentration 270 nM)
# How it was run: as §1
# [14] = system: RXRa DBDmut IVT, anti-RXR (DBD mutation: RXRa K156A/R161A, NR concentration 90 nM)
# How it was run: as §1
# [15] = system: RXRa homodimer (NR concentration 180 nM)
# How it was run: as §1
# [16] = system: THRa:RXRa (NR concentration 90 nM, RXRa partner concentration 90 nM)
# How it was run: as §1
# [17] = system: THRa homodimer (NR concentration 90 nM)
# How it was run: as §1
# [18] = system: VDR:RXRa (NR concentration 270 nM, RXRa partner concentration 90 nM)
# How it was run: as §1
# [19] = system: VDR homodimer (NR concentration 270 nM)
# How it was run: as §1
sequence,measurement,setting,value
CCTGCTAGGTCAATGGTCAGCAAAAGCAGCTCGC,PBM binding z-score,[1],4.13
same,PBM binding z-score,[2],3.94
same,PBM binding z-score,[3],-0.42
same,PBM binding z-score,[4],-0.782
same,PBM binding z-score,[5],0.701
same,PBM binding z-score,[6],0.88
same,PBM binding z-score,[7],-0.358
same,PBM binding z-score,[8],1.49
same,PBM binding z-score,[9],-0.178
same,PBM binding z-score,[10],3.86
same,PBM binding z-score,[11],2.84
same,PBM binding z-score,[12],3.57
same,PBM binding z-score,[13],4.83
same,PBM binding z-score,[14],1.78
same,PBM binding z-score,[15],2.47
same,PBM binding z-score,[16],2.16
same,PBM binding z-score,[17],0.37
same,PBM binding z-score,[18],0.941
same,PBM binding z-score,[19],0.312
CCTCGGAGGACAGCAGGTCAGAGCTGTCCGCTTT,PBM binding z-score,[1],-0.0532
same,PBM binding z-score,[2],-0.162
same,PBM binding z-score,[3],-1.57
same,PBM binding z-score,[4],-1.57
same,PBM binding z-score,[5],0.113
same,PBM binding z-score,[6],0.0301
same,PBM binding z-score,[7],-0.196
same,PBM binding z-score,[8],0.742
same,PBM binding z-score,[9],-0.236
same,PBM binding z-score,[10],2.04
same,PBM binding z-score,[11],2.25
same,PBM binding z-score,[12],2.17
same,PBM binding z-score,[13],1.91
same,PBM binding z-score,[14],-0.0565
same,PBM binding z-score,[15],0.242
same,PBM binding z-score,[16],1.74
same,PBM binding z-score,[17],0.123
same,PBM binding z-score,[18],-0.115
same,PBM binding z-score,[19],-0.273
ATCTCTAGGTAAAGATAGTTCAGTGATTGCAAAT,PBM binding z-score,[1],2.16
same,PBM binding z-score,[2],1.82
same,PBM binding z-score,[3],0.778
same,PBM binding z-score,[4],1.85
same,PBM binding z-score,[5],1.19
same,PBM binding z-score,[6],1.38
same,PBM binding z-score,[7],0.822
same,PBM binding z-score,[8],0.722
same,PBM binding z-score,[9],1.29
same,PBM binding z-score,[10],0.865
same,PBM binding z-score,[11],1.2
same,PBM binding z-score,[12],0.619
same,PBM binding z-score,[13],0.722
same,PBM binding z-score,[14],0.503
same,PBM binding z-score,[15],0.395
same,PBM binding z-score,[16],0.879
same,PBM binding z-score,[17],0.445
same,PBM binding z-score,[18],1.07
same,PBM binding z-score,[19],0.789
CCTCGGAGGACAGAAGGTCACAGCTGTCCGCTTT,PBM binding z-score,[1],0.643
same,PBM binding z-score,[2],1.32
same,PBM binding z-score,[3],-1.36
same,PBM binding z-score,[4],-2.05
same,PBM binding z-score,[5],2.05
same,PBM binding z-score,[6],3.33
same,PBM binding z-score,[7],-0.204
same,PBM binding z-score,[8],4.13
same,PBM binding z-score,[9],1.25
same,PBM binding z-score,[10],3.77
same,PBM binding z-score,[11],4.26
same,PBM binding z-score,[12],4.72
same,PBM binding z-score,[13],4.05
same,PBM binding z-score,[14],0.581
same,PBM binding z-score,[15],3.83
same,PBM binding z-score,[16],3.36
same,PBM binding z-score,[17],0.632
same,PBM binding z-score,[18],2.64
same,PBM binding z-score,[19],0.765
CGTCCAAGCTCAAGGTCAGTGAAAGAGACTCGAA,PBM binding z-score,[1],-0.0335
same,PBM binding z-score,[2],0.547
same,PBM binding z-score,[3],-0.701
same,PBM binding z-score,[4],-0.496
same,PBM binding z-score,[5],1.59
same,PBM binding z-score,[6],1.51
same,PBM binding z-score,[7],0.437
same,PBM binding z-score,[8],1.86
same,PBM binding z-score,[9],0.0805
same,PBM binding z-score,[10],3.43
same,PBM binding z-score,[11],3.16
same,PBM binding z-score,[12],2.55
same,PBM binding z-score,[13],3.24
same,PBM binding z-score,[14],0.755
same,PBM binding z-score,[15],1.81
same,PBM binding z-score,[16],2.87
same,PBM binding z-score,[17],1.83
same,PBM binding z-score,[18],1.18
same,PBM binding z-score,[19],1.18
GGAACGAGGGCAAAGTTGATAGCCTCTGTCGACG,PBM binding z-score,[1],4.2
same,PBM binding z-score,[2],4.33
same,PBM binding z-score,[3],-0.184
same,PBM binding z-score,[4],-0.449
same,PBM binding z-score,[5],0.223
same,PBM binding z-score,[6],1.1
same,PBM binding z-score,[7],-0.21
same,PBM binding z-score,[8],1.37
same,PBM binding z-score,[9],-0.637
same,PBM binding z-score,[10],2.24
same,PBM binding z-score,[11],1.42
same,PBM binding z-score,[12],2.14
same,PBM binding z-score,[13],1.91
same,PBM binding z-score,[14],2.49
same,PBM binding z-score,[15],1.84
same,PBM binding z-score,[16],1.35
same,PBM binding z-score,[17],-0.295
same,PBM binding z-score,[18],0.981
same,PBM binding z-score,[19],1.54
ATCTCTAGGTAACCAAGTTCAGTGAGTGCCGAAC,PBM binding z-score,[1],3.88
same,PBM binding z-score,[2],2.77
same,PBM binding z-score,[3],0.349
same,PBM binding z-score,[4],0.828
same,PBM binding z-score,[5],0.761
same,PBM binding z-score,[6],2.12
same,PBM binding z-score,[7],3.09
same,PBM binding z-score,[8],0.548
same,PBM binding z-score,[9],0.845
same,PBM binding z-score,[10],1.21
same,PBM binding z-score,[11],1.55
same,PBM binding z-score,[12],0.591
same,PBM binding z-score,[13],0.796
same,PBM binding z-score,[14],1.34
same,PBM binding z-score,[15],0.412
same,PBM binding z-score,[16],1.52
same,PBM binding z-score,[17],0.776
same,PBM binding z-score,[18],4.27
same,PBM binding z-score,[19],2.83
GGAAGGAGGGCATTCGAGTTGATAGCATGGCGAT,PBM binding z-score,[1],3.26
same,PBM binding z-score,[2],2.42
same,PBM binding z-score,[3],-0.146
same,PBM binding z-score,[4],0.314
same,PBM binding z-score,[5],0.39
same,PBM binding z-score,[6],3.38
same,PBM binding z-score,[7],1.3
same,PBM binding z-score,[8],0.52
same,PBM binding z-score,[9],-0.113
same,PBM binding z-score,[10],1.56
same,PBM binding z-score,[11],1.15
same,PBM binding z-score,[12],0.897
same,PBM binding z-score,[13],1.34
same,PBM binding z-score,[14],1.47
same,PBM binding z-score,[15],0.679
same,PBM binding z-score,[16],2.83
same,PBM binding z-score,[17],0.445
same,PBM binding z-score,[18],2.46
same,PBM binding z-score,[19],2.01
